Molecules are shown by their SMILES. Results filed as inconclusive are left out. A call without a number means that no potency is given here. Activity calls are given as the source filed them. Calls follow the shape of the dose curve; as a rule, active = well fitted inhibition curve with a large enough effect; inconclusive = small, poorly fitted or top-dose-only effect; inactive = no such curve, though single readings can be large or run the other way. Where a SMILES comes first, the peptide text is derived from it. [ ]: non-standard residue; d: D form. 2Abz = Nc1ccccc1C(=O)O
Potency is read from the fitted curve at half-maximal effect.

A short description of this test: P-glycoprotein substrates identified in KB-3-1 adenocarcinoma cell line, qHTS therapeutic library screen (AID 1346986). Also: nearly all actives have a fitted effect of over 60% in size.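 Also: potency is for cytotoxicity meaning loss of cell viability.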 The conditions noted are these: KB-3-1 parental cells viability, CellTiter-Glo, 72 h; series mostly up to 44.5 µM; activity change, negative = cytotoxicity: at the top concentration. The method, boiled down:
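72 h cell-killing screen, 500 cells/well, CellTiter-Glo luminescence. Paired lines KB-3-1/KB-8-5-11; P-gp dependence checked by tariquidar co-treatment and HEK-293 MDR-19 versus empty-vector cells.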
For orientation: qHTS replaces the single test concentration by a dilution series.
For `CC(C)=CCC[C@](C)(O[C@@H]1O[C@H](CO[C@@H]2OC[C@@H](O)[C@H](O)[C@H]2O)[C@@H](O)[C@H](O)[C@H]1O)[C@H]1CC[C@]2(C)[C@@H]1[C@H](O)C[C@@H]1[C@@]3(C)CC[C@H](O[C@@H]4O[C@H](CO)[C@@H](O)[C@H](O)[C@H]4O[C@@H]4O[C@H](CO)[C@@H](O)[C@H](O)[C@H]4O)C(C)(C)[C@@H]3CC[C@]12C`, the “outcome” value is “inactive [at 17.4 µM]”.

For `C/C(=C\CO)CC/C=C(\C)C(=O)O[C@H]1[C@H](OC2OC=C(C(=O)O)C3CCC(C)(O)C23)O[C@H](CO)[C@@H](O)[C@@H]1O` (some centres not stated), the “outcome” value was “inactive [at 17.4 µM]”.

As for `CC1CC(O)C2(C)C(C(=O)O)=CCCC2C1(C)CCc1ccoc1` (configuration not stated), the outcome was inactive.

On to `O=C(NCC(=O)N1CC[C@H](NC2CCC(O)(c3ccc(-c4ncccn4)cn3)CC2)C1)c1cccc(C(F)(F)F)c1` (some centres not stated), for which the outcome was inactive.

Regarding `Cc1cc(C)cc(NC(=O)Cc2ccc(OC(C)(C)C(=O)O)cc2)c1`, the outcome was inactive.

`CC(/C=C/C1(O)C2(C)COC1(C)CC(=O)C2)O[C@@H]1O[C@H](CO)[C@@H](O)[C@H](O)[C@H]1O` (some centres not stated): the “outcome” value is “inactive [at 17.4 µM]”.

Consider `CC1CC(=O)C2=C(O1)OC1(C)CCC3C(C)(C)C=CC(=O)C3(C)C1C2` (configuration not stated), for which the outcome was inactive.

As to `COc1ccc2c(c1)OC[C@]1(O)c3cc4c(cc3O[C@H]21)OCO4`, the outcome was inactive.

`C=C(C)[C@H]1C[C@@H](O)C(=C)CC[C@@H](O)C(=C)[C@@H](O)C1`: the outcome was inactive.

On to `CC(C#N)C(C)O[C@@H]1O[C@H](CO)[C@@H](O)[C@H](O)[C@H]1O` (some centres not stated), for which the result was inactive.

As for `NC(=O)c1cccc(-c2cc(O)cc(OC(=O)NC3CCCCC3)c2)c1`, the “outcome” value is “inactive [at 17.4 µM]”.

Regarding `C=C(C(=O)OC)C1CCC2(C)C(O[C@@H]3O[C@H](CO)[C@@H](O)[C@H](O)[C@H]3O)CC(=O)C(C)C2C1O` (some centres not stated), the “outcome” value was “inactive [at 17.4 µM]”.

With `CC1CCC2C(C(=O)O)=CC3C(O)C(C)(C)CC123` (configuration not stated), the result was inactive.

Regarding `Cc1cc(O)cc(Oc2cc(C)c(C(=O)O)c(O)c2)c1`, the outcome was inactive.

Consider `CC(C)(O)/C=C1/C(=O)C(C)(C)C(=O)C(C)(C)C1(O)O[C@@H]1O[C@H](COC(=O)c2cc(O)c(O)c(O)c2)[C@@H](O)[C@H](O)[C@H]1O` (some centres not stated), for which the “outcome” value is “inactive [at 17.4 µM]”.

With `Nc1ccn([C@@H]2C(F)=C(CO)[C@@H](O)[C@H]2O)c(=O)n1`, the Potency is 3660 nM (active).

Take `Clc1ccc2c(c1)C1=NCCN1c1c(-c3noc(C4CC4)n3)ncn1-2`: the result was inactive.

In the case of `C=C1CCC[C@]2(C)C[C@]3(O)OC(=O)C(C)=C3C[C@@H]12`, the outcome was inactive.

In the case of `C[C@@H]1O[C@@H](O[C@H]2[C@H](OC(=O)[C@]34CCC(C)(C)C[C@H]3C3=CCC5[C@@]6(C)C[C@H](O)[C@H](O[C@@H]7O[C@H](CO)[C@@H](O[C@@H]8O[C@H](CO)[C@@H](O)[C@H](O)[C@H]8O)[C@H](O)[C@H]7O)[C@@](C)(CO)C6[C@H](O)C[C@@]5(C)[C@]3(C)C[C@H]4O)OC[C@H](O)[C@@H]2O)[C@H](O)[C@H](O)[C@H]1O[C@@H]1OC[C@@H](O)[C@H](O[C@@H]2OC[C@](O)(CO)[C@H]2O)[C@H]1O` (some centres not stated), the outcome was “inactive [at 9.29 µM]”.

Consider `CC1=C2C=C(CO)C(CO)CCC2(C)CCC1=O` (configuration not stated), for which the outcome was inactive.

On to `CC1=C(CC(=O)O)c2cc(F)ccc2C1=Cc1ccc(S(C)(=O)=O)cc1`, for which the outcome was inactive.

For `N[C@H]1C[C@H]1c1ccc(-c2cccc(O)c2)cc1`, the Potency entry was “inactive”.

Regarding `CC(=O)OC[C@@]12[C@H](O)C[C@@H](C)[C@]3(C[C@@H](c4ccoc4)OC3=O)[C@H]1C[C@H](O)C[C@]21CO1`, the “outcome” value is “inactive [at 17.4 µM]”.

In the case of `CC(=O)c1cnc2ccc(-c3cc(Cl)c(O)c(Cl)c3)nc2c1NC1CCC(CN(C)C)CC1` (configuration not stated), the Potency is 13 nM (active).

As to `Nc1ncnc2c1ncn2[C@H]1CCCO1`, the outcome was inactive.

As for `COc1cc(C(C)=O)ccc1O[C@@H]1O[C@H](CO[C@@H]2O[C@@H](C)[C@H](O)[C@@H](O)[C@H]2O)[C@@H](O)[C@H](O)[C@H]1O`, the “outcome” value was “inactive [at 17.4 µM]”.

In the case of `CCC(C)C1NC(=O)C2CCCN2C(=O)C(C(C)C)NC(=O)c2ccccc2NC(=O)C(Cc2ccc(O)cc2)NC(=O)C(C)NC(=O)C(C(C)O)NC1=O` (configuration not stated) (cyclo([2Abz]VPITAY); configuration not given here), the “outcome” value was “inactive [at 17.4 µM]”.

Take `CC(C)=CCc1ccc(Oc2c(O)cc(C)cc2CO)c(C(=O)O)c1O`: the outcome was inactive.

For the molecule `CN1C(=O)c2ccccc2-n2c(nc3ccccc3c2=O)/C1=C/c1ccccc1`, the outcome was inactive.

As to `C=C1CC23CC1(O)CCC2C1=CC2OC(=O)C(C)(C2O)C1C3C(=O)O` (configuration not stated), the outcome was inactive.

As for `CC1(C)NC2N(C1=O)c1ccccc1C2(O)CC(C(=O)O)n1cnc2ccccc2c1=O` (configuration not stated), the “outcome” value was “inactive [at 17.4 µM]”.

`CC(NC(=O)CC(=O)O)c1nc2ccccc2c(=O)[nH]1` (configuration not stated): the outcome was inactive.

As to `C[C@H]1[C@H](C)CC[C@]2(C(=O)O)CC[C@]3(C)C(=CC[C@@H]4[C@@]5(C)C[C@@H](O)[C@H](O)[C@@](C)(CO)[C@@H]5CC[C@]43C)[C@H]12`, the result was inactive.

Take `CC1(C)CC[C@]2(C(=O)O[C@@H]3O[C@H](CO)[C@@H](O)[C@H](O)[C@H]3O)CC[C@]3(C)C(=CCC4[C@@]5(C)C[C@@H](O)[C@H](O)[C@@](C)(CO)C5CC[C@]43C)C2C1` (some centres not stated): the “outcome” value was “inactive [at 17.4 µM]”.

In the case of `Cc1ncc([N+](=O)[O-])n1CC(O)CN1CCOCC1` (configuration not stated), the result was inactive.

As for `COc1cc(C2Oc3c(O)cc(CCCO)cc3C2CO)ccc1O[C@H]1O[C@H](C)[C@@H](O)[C@H](O)[C@@H]1O` (some centres not stated), the “outcome” value is “inactive [at 17.4 µM]”.

As for `O=C(/C=C/c1ccc(O)cc1)O[C@H]1[C@@H]2C=CO[C@@H](O[C@@H]3O[C@H](CO)[C@@H](O)[C@H](O)[C@H]3O)[C@@H]2[C@@]2(CO)O[C@@H]12`, the “outcome” value is “inactive [at 17.4 µM]”.

The record behind these values is PubChem BioAssay (NCATS).
